In PubChem BioAssay:

Assay: blockers of RIG-like receptor reporter activation – cell-based, Sendai virus stimulus, luciferase, 10K MLSCN set, TLR/RLR signaling modifier project, primary screen (AID 602276;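 active = inhibition at or above 50% at 10 µM; inactive = inhibition below 50%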;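 also: firefly luciferase from ISG56 promoter only with Renilla not read in this screen; 0% = Sendai virus plus DMSO and 100% = medium plus DMSO without virus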)
Settings: HEK293 RL24 IRF3 luciferase reporter, at 10 µM, active compounds read high

inhibition, inactive:
COc1ccc(C(=O)N2CCCc3ccccc32)cc1 7.26%
CCOC(=O)c1cnn(-c2sc(C(=O)OCC)c(C)c2C(=O)OCC)c1N 7.68%
CCn1c(C(=O)N2CCCC(C(=O)NCCCc3ccccc3)C2)cc2sccc21 (centres undefined) -0.231%
CCC1CCCCN1CCCNC(=O)CC1Oc2ccc(C)cc2NC1=O (centres undefined) 5.08%
CC(C)OC(=O)CSc1nnc(-c2ccccn2)n1-c1ccccc1 4.23%
O=C(O)C1CC=CCC1C(=O)Nc1cc(Cl)ccc1Cl (centres undefined) -11.2%
COC(=O)Nc1ccc(NC(C)=O)cc1 -9.94%
O=C(COC(=O)c1cncc(Br)c1)NCCC1=CCCCC1 1.87%
COc1cccc(-c2noc(C3CCCN(C(=O)Cc4ccccc4)C3)n2)c1 (centres undefined) 9.8%
Cc1cc(NS(=O)(=O)c2ccc(NC(=O)Nc3ccc4c(c3)OCO4)cc2)no1 -9.3%
CCOC(=O)N1CCC(N2C(=O)c3ccc(C(=O)NCc4ccco4)cc3C2=O)CC1 7.39%
COc1ccc(C2CC(=O)C3=C(C2)Nc2ccccc2N(C(=O)C2CC2)C3c2cccnc2)cc1OC (centres undefined) 10.6%
OC(CNCC1COc2ccccc2O1)COCc1cccs1 (centres undefined) -3.3%
COC(=O)n1c(=S)oc2cc(Cl)ccc21 16.6%
CCOC(=O)C1CCN(C(=O)CCCCn2c(=O)[nH]c3ccccc3c2=O)CC1 0.817%
CN(c1ccc(OCc2nnc(-c3ccccc3)o2)cc1)S(=O)(=O)c1ccccc1 11.5%
Cc1ccccc1NC(=O)C1CCCN(S(=O)(=O)c2cnc[nH]2)C1 (centres undefined) 10.6%
COc1ccc(C(=O)NCC(=O)NC2=NCCS2)cc1 5.81%
O=C1N2c3ccccc3CCc3cccc(c32)C1(O)C(F)(F)F (centres undefined) 17.9%
Cn1c(=O)c2c(nc(CN3CCN(Cc4ccccc4)CC3)n2Cc2cccc(Cl)c2)n(C)c1=O 15.9%
CN(C)c1ccc(CNCCC2(O)CCOC(C)(C)C2)cc1 (centres undefined) 0.927%
CC(C(N)=O)N1C(=O)C2C3C=CC(C3)C2C1=O (centres undefined) 10.1%
Nc1nc(-c2ccc(Br)s2)c(Br)s1 1.12%
O=C(c1c(F)cccc1F)N(Cc1ccccn1)C1CCCC1 -7.47%

Assay: TLR3 IRF3 reporter activation blockers – cell-based, poly I:C stimulus, luciferase, 10K MLSCN set, primary screen (AID 602277)
Settings: HEK293-TLR3 RL24 IRF3 luciferase reporter, at 10 µM, active compounds read high

inhibition, inactive:
CCOC(=O)N1CCN(C(=O)c2cccn3c(=O)c4sccc4nc23)CC1 -5.35%
O=C(c1cc2ccccc2oc1=O)N1CCN(c2ccc(N3CCOCC3)nn2)CC1 18.4%
CCc1cccc(NC(=O)CCc2nc(-c3cccs3)no2)c1 18.5%
O=C(C1CC1)N1CCc2cc(Br)cc(S(=O)(=O)N3CCOCC3)c21 24.8%
CCOCCCNC(=O)C1CCCN(S(=O)(=O)CC)C1 (centres undefined) 12.2%
C/C(N)=C(/C#N)C(=O)COC(=O)CCSc1ccccc1 -9.84%
CCCOc1ccc(N2CC(C(=O)Nc3ccc4c(c3)OCO4)CC2=O)cc1 (centres undefined) 6.03%
CCC(C)Nc1nc2c(c(=O)n(C)c(=O)n2C)n1Cc1ccc(F)cc1 (centres undefined) 23.7%
COc1ccc2cc(C(c3nnnn3C3CCCCC3)N3CCCCCC3)c3nnnn3c2c1 (centres undefined) -2.36%
O=C(Nc1cccnc1)Nc1ccccn1 0.317%
O=C(NC1CCCCC1)c1cc2nc(-c3ccco3)cc(C(F)(F)F)n2n1 10.6%
O=C(CCN1C(=O)COc2ccccc21)NCCN1CCN(c2cccc(Cl)c2)CC1 7.33%
CCCc1cc(=O)[nH]c(SCc2ccccc2)n1 30%
CC(CCc1ccco1)NC(=O)Cn1ncc2c1-c1ccccc1OC2 (centres undefined) 11.2%
CCCNC(=O)c1ccccc1NC(=O)CN(c1ccccc1OCC)S(C)(=O)=O 20.9%
CCS(=O)(=O)N1CCC(C(=O)NC2CCCCCCC2)CC1 -6.47%
COc1ccc(C(=O)N2CCCc3ccccc32)cc1 5.78%
CCOC(=O)c1cnn(-c2sc(C(=O)OCC)c(C)c2C(=O)OCC)c1N -49.4%
CCn1c(C(=O)N2CCCC(C(=O)NCCCc3ccccc3)C2)cc2sccc21 (centres undefined) -1.26%
CCC1CCCCN1CCCNC(=O)CC1Oc2ccc(C)cc2NC1=O (centres undefined) 29.6%
CC(C)OC(=O)CSc1nnc(-c2ccccn2)n1-c1ccccc1 6.06%
O=C(O)C1CC=CCC1C(=O)Nc1cc(Cl)ccc1Cl (centres undefined) 1.01%
COC(=O)Nc1ccc(NC(C)=O)cc1 -5.16%
O=C(COC(=O)c1cncc(Br)c1)NCCC1=CCCCC1 25.9%
COc1cccc(-c2noc(C3CCCN(C(=O)Cc4ccccc4)C3)n2)c1 (centres undefined) 14.1%
Cc1cc(NS(=O)(=O)c2ccc(NC(=O)Nc3ccc4c(c3)OCO4)cc2)no1 -20.7%
CCOC(=O)N1CCC(N2C(=O)c3ccc(C(=O)NCc4ccco4)cc3C2=O)CC1 26.2%
COc1ccc(C2CC(=O)C3=C(C2)Nc2ccccc2N(C(=O)C2CC2)C3c2cccnc2)cc1OC (centres undefined) 17.6%
OC(CNCC1COc2ccccc2O1)COCc1cccs1 (centres undefined) 2.31%
COC(=O)n1c(=S)oc2cc(Cl)ccc21 31.1%
CCOC(=O)C1CCN(C(=O)CCCCn2c(=O)[nH]c3ccccc3c2=O)CC1 -29.5%
CN(c1ccc(OCc2nnc(-c3ccccc3)o2)cc1)S(=O)(=O)c1ccccc1 -5.42%
Cc1ccccc1NC(=O)C1CCCN(S(=O)(=O)c2cnc[nH]2)C1 (centres undefined) 32.6%
COc1ccc(C(=O)NCC(=O)NC2=NCCS2)cc1 28.4%
O=C1N2c3ccccc3CCc3cccc(c32)C1(O)C(F)(F)F (centres undefined) 12.7%
Cn1c(=O)c2c(nc(CN3CCN(Cc4ccccc4)CC3)n2Cc2cccc(Cl)c2)n(C)c1=O 48.7%
CN(C)c1ccc(CNCCC2(O)CCOC(C)(C)C2)cc1 (centres undefined) 28.2%
CC(C(N)=O)N1C(=O)C2C3C=CC(C3)C2C1=O (centres undefined) 11.3%
Nc1nc(-c2ccc(Br)s2)c(Br)s1 2.3%
O=C(c1c(F)cccc1F)N(Cc1ccccn1)C1CCCC1 -6.01%
